Records with an inconclusive call do not appear. Activity calls are given as the source filed them. The call rests on the fitted dose curve; in most records, active means well fitted curve in the direction sought with a large enough effect; inconclusive means small, poorly fitted or top-dose-only effect, or another doubt; inactive means no such curve, though single readings can be large; an effect the other way counts as inactive or inconclusive.
Legend:
KB-3-1 = test: Cytotoxic Profiling of Annotated Libraries Using Quantitative High-Throughput Screening (AID 1296008); details: Five cell lines viability, CellTiter-Glo ATP luminescence, 48-72 h; max response: hits give low values; further: nearly all actives have a fitted effect of over 60% in size
How it was run: (§1)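 Compounds were pin-transferred onto cells and incubated 48 or 72 hr at 37 degree Celsius, 95% humidity. CellTiter-Glo was added, plates sat 10 min at room temperature, then ATP-coupled luminescence was imaged as the viability read-out.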

NIH3T3 = test: as above; details: Five cell lines viability, CellTiter-Glo ATP luminescence, 48-72 h; max response: hits give low values
How it was run: as §1

C33A = test: Primary qHTS to identify gynecologic anti-cancer compounds using libraries of approved drugs and bioactive compounds (AID 1345084); details: Gynecologic cancer cell panel viability, ATPlite luminescence, 48 h; series mostly up to 57.5 µM; further: nearly all actives have a fitted effect of over 55% in size
How it was run: (§2)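 In this quantitative HTS, cell killing is estimated from loss of ATP-dependent luciferase light. Cells see five compound concentrations over a 48 h exposure.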

CASKI = test: as above; details: Gynecologic cancer cell panel viability, ATPlite luminescence, 48 h; series mostly up to 57.5 µM
How it was run: as §2

HeLa = test: as above; details: Gynecologic cancer cell panel viability, ATPlite luminescence, 48 h; series mostly up to 57.5 µM
How it was run: as §2

Hek293T = test: as above; details: Gynecologic cancer cell panel viability, ATPlite luminescence, 48 h, control line for the selectivity index; series mostly up to 57.5 µM
How it was run: as §2

JEG-3 = test: as above; details: Gynecologic cancer cell panel viability, ATPlite luminescence, 48 h; series mostly up to 57.5 µM
How it was run: as §2

Es-2 = test: as above; details: Gynecologic cancer cell panel viability, ATPlite luminescence, 48 h; series mostly up to 57.5 µM
How it was run: as §2

OV90 = test: as above; details: Gynecologic cancer cell panel viability, ATPlite luminescence, 48 h; series mostly up to 57.5 µM
How it was run: as §2

CAOV3 = test: as above; details: Gynecologic cancer cell panel viability, ATPlite luminescence, 48 h; series mostly up to 57.5 µM
How it was run: as §2
On the % scale 0 is the no-effect control and ±100 the full control effect; potency means the concentration at half of the fitted maximal effect.

N=c1nc2n(cc1F)C1OC(CO)C(O)C1O2 (configuration not stated)
inactive: max response (KB-3-1) -7.19% | Potency (C33A) | Potency (CASKI) | Potency (HeLa) | Potency (Hek293T) | Potency (JEG-3)
active: Potency (NIH3T3) 2060 nM

C[C@H](Oc1ccc(S(C)(=O)=O)cc1C(=O)N1CCN(c2ncc(C(F)(F)F)cc2F)CC1)C(F)(F)F
inactive: max response (KB-3-1) 4.57% | max response (NIH3T3) -19.7% | Potency (C33A) | Potency (CASKI) | Potency (Es-2) | Potency (HeLa) | Potency (Hek293T) | Potency (JEG-3) | Potency (OV90)

CCO[C@@H]1OC(=O)C[C@@H]1NC(=O)[C@@H]1CCCN1C(=O)[C@@H](NC(=O)c1ccc(N)c(Cl)c1)C(C)(C)C
inactive: max response (KB-3-1) 2.91% | max response (NIH3T3) -4.45% | Potency (C33A) | Potency (CASKI) | Potency (Es-2) | Potency (HeLa) | Potency (Hek293T) | Potency (JEG-3) | Potency (OV90)

COc1cc2c(cc1OC)N1C(=O)C[C@]34C=CCN5CC[C@@H]2[C@@H](CC3)[C@]514
inactive: max response (KB-3-1) 7.8% | max response (NIH3T3) -2.04% | Potency (C33A) | Potency (CAOV3) | Potency (Es-2) | Potency (HeLa) | Potency (Hek293T) | Potency (JEG-3) | Potency (OV90)

Cc1cccc2c1NC(=O)C2(c1ccc(O)cc1)c1ccc(O)cc1
inactive: max response (KB-3-1) -4.45% | max response (NIH3T3) -15.5% | Potency (C33A) | Potency (CAOV3) | Potency (CASKI) | Potency (Es-2) | Potency (JEG-3)

Cc1cc(Nc2ccc(NC(=O)c3ccc(Nc4ccnc5ccccc45)cc3)cc2)nc(N)n1
active: Potency (KB-3-1) 4610 nM | Potency (NIH3T3) 18400 nM | Potency (C33A) 5620 nM | Potency (CAOV3) 2240 nM | Potency (CASKI) 3550 nM | Potency (HeLa) 11200 nM | Potency (Hek293T) 25100 nM | Potency (JEG-3) 28200 nM | Potency (OV90) 3980 nM

O=C(O)/C=C/c1ccc(-c2ccc(O)c(C34CC5CC(CC(C5)C3)C4)c2)cc1
active: Potency (KB-3-1) 2060 nM | Potency (NIH3T3) 920 nM | Potency (C33A) 1580 nM | Potency (CASKI) 1780 nM | Potency (Es-2) 631 nM | Potency (HeLa) 8910 nM | Potency (Hek293T) 2000 nM | Potency (JEG-3) 2820 nM | Potency (OV90) 10000 nM

COc1c2ccoc2cc2oc(CO[C@@H]3O[C@H](CO)[C@@H](O)[C@H](O)[C@H]3O)cc(=O)c12
inactive: max response (KB-3-1) -1.43% | max response (NIH3T3) -8.92% | Potency (C33A) | Potency (CASKI) | Potency (Es-2) | Potency (HeLa) | Potency (Hek293T) | Potency (JEG-3) | Potency (OV90)

FC(F)(F)c1ccc(Nc2nc(-c3c(C(F)(F)F)nc4ccccn34)cs2)cc1
inactive: Potency (CASKI)
active: Potency (KB-3-1) 206 nM | Potency (NIH3T3) 1300 nM | Potency (C33A) 20000 nM | Potency (Es-2) 2000 nM | Potency (HeLa) 891 nM

N#Cc1c(Oc2ccc(F)c(NC(=O)Cc3cccc(C(F)(F)F)c3)c2)ccc2nc(NC(=O)C3CC3)sc12
active: Potency (KB-3-1) 16400 nM | Potency (NIH3T3) 1460 nM | Potency (Es-2) 5620 nM | Potency (HeLa) 10000 nM | Potency (OV90) 1580 nM
inactive: Potency (C33A)

CC(C)Oc1ccc(C(=O)NC(CNC(=O)CN(C)C)Cc2ccc(-c3cn4cccc(C(C)O)c4n3)cc2)cc1Cl (configuration not stated)
active: Potency (KB-3-1) 146 nM | Potency (HeLa) 251 nM
inactive: max response (NIH3T3) -19.5% | Potency (C33A) | Potency (CAOV3) | Potency (JEG-3) | Potency (OV90)

CC(=O)O[C@H]1C(=O)[C@@]2(C)[C@H]([C@H](OC(=O)c3ccccc3)[C@]3(O)C[C@H](OC(=O)[C@H](O)[C@@H](NC(=O)c4ccccc4)c4ccccc4)C(C)=C1C3(C)C)[C@]1(OC(C)=O)CO[C@@H]1C[C@@H]2O
inactive: activity change, negative = cytotoxicity (C33A) -4.13% [at 11.6 µM] | activity change, negative = cytotoxicity (CAOV3) -17.1% [at 11.6 µM] | activity change, negative = cytotoxicity (OV90) -15.2% [at 11.6 µM]
active: Potency (KB-3-1) 9.8 nM | Potency (NIH3T3) 31 nM | Potency (Es-2) 126 nM | Potency (HeLa) 31.6 nM

CC(=O)NCC(=O)N1C2CCC1c1cc(Nc3ncc(C(F)(F)F)c(NC4CCC4)n3)ccc12 (configuration not stated)
inactive: Potency (C33A) | Potency (JEG-3)
active: Potency (KB-3-1) 1030 nM | Potency (NIH3T3) 1300 nM | Potency (Es-2) 14100 nM | Potency (Hek293T) 3980 nM

NCc1ccc(Nc2ncc(F)c(Nc3ccccc3)n2)cc1
inactive: Potency (C33A) | Potency (CASKI) | Potency (Hek293T) | Potency (JEG-3) | Potency (OV90)
active: Potency (KB-3-1) 8200 nM | Potency (NIH3T3) 14600 nM | Potency (HeLa) 15800 nM

COc1cc(C(=O)NC2CCN(C)CC2)c(F)cc1Nc1ncc2c(n1)N(C1CCCC1)CC(F)(F)C(=O)N2C
active: Potency (KB-3-1) 10.3 nM | Potency (NIH3T3) 820 nM | Potency (C33A) 282 nM | Potency (Es-2) 35500 nM

Cc1ncc(CCCN(C)C)cc1Nc1ncc2c(n1)-c1ccc(C(F)(F)F)cc1NC(=S)C2
inactive: Potency (C33A) | Potency (CAOV3) | Potency (CASKI) | Potency (JEG-3)
active: Potency (KB-3-1) 4.6 nM | Potency (NIH3T3) 3660 nM

C[S+](CC[C@H](N)C(=O)[O-])C[C@H]1O[C@@H](n2cnc3c(N)ncnc32)[C@H](O)[C@@H]1O (some centres not stated)
inactive: max response (KB-3-1) 3.65% | max response (NIH3T3) -4.29% | Potency (C33A) | Potency (CASKI) | Potency (Es-2) | Potency (HeLa) | Potency (Hek293T) | Potency (JEG-3) | Potency (OV90)

Source: PubChem BioAssay (NCATS)
